# Measured values from PubChem BioAssay AID588579 (National Center for Advancing Translational Sciences (NCATS), 2011).
# Values joined by “and” are separate entries in the source; they are usually repeats but may differ in a detail not shown here. Identical values can stand only once. The whole screen tested about 400,000 compounds, of which about 2,200 (0.55%) were called active. A call without a number means that no potency is given here. Roughly 1% stayed inconclusive and do not appear here. This is one part of a sample in which actives are shown more often than they occur. A number with no mark means an inactive call. The call rests on the fitted dose curve; in most records, active means well fitted inhibition curve with a large enough effect; inconclusive means small, poorly fitted or top-dose-only effect, or another doubt; inactive means no such curve, though single readings can be large or run the other way. Positions of bridges follow the written chain, without caps; N, C: chain ends. Residues, ends and D or L forms follow the SMILES beside them.
# Target: DNA polymerase kappa (Homo sapiens) (UniProt Q9UBT6)
# Experiment: qHTS for Inhibitors of Polymerase Kappa
# Conditions: purified Pol kappa, fluorescent DNA synthesis assay, 10 min; series mostly up to 107 µM
# Outline: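 Readout: fluorescence, taken kinetically at 0 and 10 min. Conditions: 10 nM Pol kappa, 15 min RT compound preincubation, 50 nM substrate final. Controls: enzyme-free buffer wells.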
# Potency means the concentration at half of the fitted maximal effect.
# DNA polymerase kappa (Homo sapiens), sequence (Q9UBT6 whole entry, looked up): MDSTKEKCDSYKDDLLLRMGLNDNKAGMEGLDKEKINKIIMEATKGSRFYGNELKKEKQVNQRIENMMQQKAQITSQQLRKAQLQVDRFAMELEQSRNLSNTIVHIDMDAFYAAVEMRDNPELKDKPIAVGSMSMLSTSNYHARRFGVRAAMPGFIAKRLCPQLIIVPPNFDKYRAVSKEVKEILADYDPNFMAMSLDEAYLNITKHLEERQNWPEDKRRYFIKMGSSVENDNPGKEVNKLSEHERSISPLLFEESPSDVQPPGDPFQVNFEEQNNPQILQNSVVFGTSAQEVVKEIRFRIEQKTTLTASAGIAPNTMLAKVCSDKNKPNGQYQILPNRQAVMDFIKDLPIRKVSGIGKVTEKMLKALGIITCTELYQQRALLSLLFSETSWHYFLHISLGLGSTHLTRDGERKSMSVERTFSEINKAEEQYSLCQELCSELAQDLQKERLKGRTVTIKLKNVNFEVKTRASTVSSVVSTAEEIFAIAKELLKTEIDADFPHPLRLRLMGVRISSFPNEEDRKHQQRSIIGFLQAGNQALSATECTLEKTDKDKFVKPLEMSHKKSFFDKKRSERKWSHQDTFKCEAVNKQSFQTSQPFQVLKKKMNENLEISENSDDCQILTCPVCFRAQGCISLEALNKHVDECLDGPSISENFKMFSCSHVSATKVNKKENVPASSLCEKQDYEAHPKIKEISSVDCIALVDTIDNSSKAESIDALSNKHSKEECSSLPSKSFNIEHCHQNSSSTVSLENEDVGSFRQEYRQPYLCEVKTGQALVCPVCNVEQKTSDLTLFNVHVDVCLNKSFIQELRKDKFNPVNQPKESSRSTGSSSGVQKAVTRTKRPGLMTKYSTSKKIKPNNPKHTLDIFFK
SMILES,Potency,"activity, negative = inhibition"
C[C@@H]1O[C@@H](OC[C@H]2O[C@@H](Oc3c(-c4ccc(O)cc4)oc4cc(O)cc(O)c4c3=O)[C@H](O)[C@@H](O)[C@@H]2O)[C@H](O)[C@H](O)[C@H]1O,inactive,–
COC(=O)c1ccccc1NS(=O)(=O)c1ccc2c(c1)CCCN2C(C)=O,inactive,–
C[C@@H](O)[C@@H]1NC(=O)[C@H](CCCCN)NC(=O)[C@H](Cc2c[nH]c3ccccc23)NC(=O)[C@H](Cc2ccccc2)NC(=O)[C@H](Cc2ccccc2)NC(=O)[C@H](CC(N)=O)NC(=O)[C@H](CCCCN)NC(=O)[C@@H](NC(=O)[C@@H]2CCCN2)CSSC[C@@H](C(=O)N[C@@H](CCCCN)C(=O)O)NC(=O)[C@H](CO)NC(=O)[C@H](CO)NC(=O)[C@H](Cc2ccccc2)NC1=O (H-PCKNFFWKTFSSCK-OH; disulfide 2-13),inactive,–
COC1C[C@@H](O[C@@H]2C(C)C(=O)OC(C)C(C)C(O)C(C)C(=O)[C@@]3(CO3)CC(C)C(OC3OC(C)CC(N(C)C)C3O)C2C)OC(C)[C@@H]1O (some centres not stated),–,1.62% [at 60.1 µM]
COc1ccc(C2(C#N)CCC(C(=O)O)CC2)cc1OC1CCCC1 (configuration not stated),–,1.33% [at 19.4 µM]
O=C1OC(C(O)CO)C(O)=C1O (configuration not stated),inactive,–
Cc1csc(NCC(=O)c2c[nH]c3ccccc23)n1,inactive,–
O=C1COc2ccc(-c3csc(-c4ccc(Cl)cc4)n3)cc2N1,inactive,–
CSc1n[nH]c(-c2ccco2)n1,inactive,–
COc1ccc(-n2c(SCC(=O)NCc3ccco3)nnc2-c2c[nH]c3ccccc23)cc1,inactive,–
O=C(O)c1ccc(NS(=O)(=O)c2ccc3c(c2)C(=O)c2cc(S(=O)(=O)Nc4ccc(C(=O)O)cc4)ccc2-3)cc1,79.4 µM (active),–
COc1ccccc1C(=O)N/C(=C/c1ccco1)C(=O)Nc1ccc(C(=O)O)cc1,50.1 µM (active),–
COc1ccc(S(=O)(=O)NC(C)c2ccccc2)cc1C(=O)N1CCCCC1 (configuration not stated),inactive,–
Cc1cccc(CN2Cc3cccc4c3[C@H](C=CC4)CC2=S)c1,inactive,–
Nc1nc(N)c(N=O)c(N)n1,inactive,–
CC(C)(C(=O)NO)c1ccccc1,inactive,–
CC(C)[C@H]1CC[C@@H](C)C[C@H]1O,–,-5.92% [at 19.4 µM]
C=COC(=O)N1CCN(/[N+]([O-])=N/Oc2ccc([N+](=O)[O-])cc2[N+](=O)[O-])CC1,inactive,–
COC(=O)[C@@H]1CC2=CC(=O)CC[C@]2(C)[C@@]23O[C@@H]2C[C@@]2(C)[C@@H](CC[C@@]24CCC(=O)O4)[C@H]13,inactive,–
C[N+]1(CC(=O)c2cccs2)CCOCC1,inactive,–
CCOC(=O)c1ccc(-c2ccc(/C=C(\C#N)C(=O)Nc3ccc(OCC)cc3)o2)cc1,inactive,–
C=C1C(=O)C23C(O)C1CCC2[C@]12COC3(O)C(O)C1C(C)(C)CC[C@H]2O (some centres not stated),–,-19.2% [at 60.1 µM]
COc1ccc(CC(=O)Nc2sc(Cc3ccccc3)c(C)c2C(N)=O)cc1,inactive,–
Cc1c(CC(=O)N2CCN(C(=O)C3COc4ccccc4O3)CC2)c(=O)oc2c(O)c(O)ccc12 (configuration not stated),7.08 µM (active),–
COc1ccccc1OCCOc1ccc(/C=C2\C(=N)N3N=C(C)SC3=NC2=O)cc1,inactive,–
CCOc1ccc(NC(=O)Cn2c(C)ccc(C#N)c2=O)cc1,inactive,–

SMILES,Potency,"activity, negative = inhibition"
Cc1nc2cnc(N3CCNCC3)nc2n(Cc2ccc(F)cc2)c1=O,inactive,–
COc1cccc(NC(=O)COC(=O)c2ccc3ccccc3n2)c1,inactive,–
Cc1ccccc1-c1ccc(C(=O)O)s1,inactive,–
O=[N+]([O-])c1ccc(/C=C/c2ccc3cccnc3c2)cc1,inactive,–
COCCNc1ccnc(-c2cccc(NS(C)(=O)=O)c2)n1,inactive,–
Cn1c(N)c(C(=O)COC(=O)c2ccccc2NCc2ccco2)c(=O)n(C)c1=O,inactive,–
CCc1ccc(NC(=O)C2CCCN2S(=O)(=O)c2ccc3nc(-c4ccccc4)[nH]c3c2)cc1 (configuration not stated),89.1 µM (active),–
C/C=C/NNC(=O)Cc1ccc(OC)cc1,inactive,–
Cn1cccc1C(=O)N1CCC2(CC1)CN(c1cccc(-c3ccccc3)c1)C2,inactive,–
C=CCn1c(=S)[nH]c2scc(-c3ccco3)c2c1=O,22.4 µM (active),–
COc1cccc(Cn2c(=O)c(CCc3ccccc3)nc3cnc(N(C)C)nc32)c1,inactive,–
O=c1c(-c2ccc(F)c(F)c2)nc2cncnc2n1-c1ccccc1,inactive,–
O=C(O)C1=C/C(=C/C=[N+]2c3cc(O)c(O[C@H]4OC(CO)[C@@H](O)[C@@H](O)[C@@H]4O)cc3C[C@@H]2C(=O)[O-])C[C@H](C(=O)O)N1 (some centres not stated),inactive,–
CCN(Cc1ccncc1)C(=O)[C@@H](CO)c1ccccc1,–,-2.15% [at 12 µM] and -8.7% [at 19.4 µM]
CC(C)=CCC[C@]1(C)[C@@H](CC=C(C)C)C[C@@]2(CC=C(C)C)C(=O)[C@]1(C(=O)C(C)C)C(=O)C(CC=C(C)C)=C2O,–,-7.28% [at 19.4 µM]
N#Cc1ccc[n+](CC(=O)c2ccc(O)c(O)c2)c1,0.891 µM (active),–
CC(=O)c1ccc(S(=O)(=O)N2CCC(Oc3ccc(-n4cnnn4)cc3)CC2)cc1,inactive,–
C[C@H]1CCC[C@@]2(C)CCCC[C@]12O,inactive,–
CSc1nnc(SCc2nc3sc(C(=O)O)c(C)c3c(=O)[nH]2)s1,25.1 µM (active),–
O=C(Nc1cccc(F)c1)N1CC2(CCN(C(=O)c3cnccn3)CC2)C1,inactive,–
N#C/C(=C\c1ccc(O)c(O)c1)C(N)=O,10 µM (active),–
COc1ccccc1CNc1ncnc2ccc(-c3ccc4c(c3)OCO4)cc12,inactive,–
OCC(CO)NC1C[C@](O)(CO)[C@@H](O)[C@H](O)[C@H]1O (some centres not stated),–,-3.61% [at 60.1 µM]
CC[C@H](C)[C@H](NC(=O)[C@H](CCCNC(=N)N)NC(=O)[C@H](CCCNC(=N)N)NC(=O)[C@H](CC(C)C)NC(=O)[C@H](Cc1ccccc1)NC(=O)CNC(=O)CNC(=O)[C@@H](N)Cc1ccc(O)cc1)C(=O)N[C@@H](CCCNC(=N)N)C(=O)N1CCC[C@H]1C(=O)N[C@@H](CCCCN)C(=O)N[C@@H](CC(C)C)C(=O)N[C@@H](CCCCN)C(=O)N[C@@H](Cc1c[nH]c2ccccc12)C(=O)N[C@@H](CC(=O)O)C(=O)N[C@@H](CC(N)=O)C(=O)N[C@@H](CCC(N)=O)C(=O)O,inactive,–
COc1ccc(-c2cc(C(=O)NCc3cc(OC)c(OC)c(OC)c3)[nH]n2)cc1,inactive,–
O=C(CSc1nc2ccccc2c(=O)[nH]1)Nc1nc(-c2ccc(Br)cc2)cs1,20 µM (active),–
